Only some compounds are listed: those with a hit (about 3.1% of all), similar ones and a draw of the others.
BioA inh = inhibitors of Mycobacterium tuberculosis BioA enzyme. purified M. tuberculosis BioA enzyme, plate reader. inhibition, % at 9.99 µM. 360,000 tested, 0.096% active; in the data active means inhibition above about 40%
3CLpro inhibitor = SARS-CoV 3CLpro protease inhibition; P0C6X7; recombinant SARS-CoV 3CLpro, quenched FRET peptide cleavage; inhibition, % at 6 µM; 290,000 tested, 0.14% active; in the data active means inhibition above about 12%
FBA Mtb inh = inhibits M. tuberculosis FBA enzyme; purified M. tuberculosis FBA, fluorescence read-out; inhibition, % at 1 µM; 360,000 tested, 2.3% active;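 further: 0% = vehicle and 100% = reference inhibitor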
Target sequence (P9WQA3 whole entry, looked up): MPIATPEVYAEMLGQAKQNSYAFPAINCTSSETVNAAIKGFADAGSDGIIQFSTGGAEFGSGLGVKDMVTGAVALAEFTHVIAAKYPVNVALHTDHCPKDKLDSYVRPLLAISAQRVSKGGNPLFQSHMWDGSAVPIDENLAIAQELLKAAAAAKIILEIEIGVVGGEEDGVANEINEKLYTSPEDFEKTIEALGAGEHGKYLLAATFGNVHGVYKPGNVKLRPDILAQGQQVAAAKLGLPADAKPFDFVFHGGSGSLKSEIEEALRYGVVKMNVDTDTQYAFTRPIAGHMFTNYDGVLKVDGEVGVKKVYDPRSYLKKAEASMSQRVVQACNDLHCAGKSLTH
GDH-TPI counter-1 = inhibits GDH-TPI coupling enzymes, artifact for Mtb FBA screen; GDH-TPI coupled enzyme counterscreen, NADH absorbance; inhibition, % at 4.8 µM; 360,000 tested, 1.2% active; AID 588335; in the data active means inhibition above about 30%;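 further: 0% = DMSO wells and 100% = wells lacking the enzyme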
FadD28 FP inh = inhibitors of Mycobacterium tuberculosis FadD28 bisubstrate binding; FadD28 bisubstrate probe binding, fluorescence polarization; inhibition, % at 12.5 µM; 360,000 tested, 0.22% active; AID 588549; in the data active means inhibition above about 8.5%, passing the limit was not always enough
Mtb FBA inh conf = Mtb FBA inhibition, confirmed | shares compounds with FBA Mtb inh | purified M. tuberculosis FBA, fluorescence read-out | inhibition, % at 1 µM | 5,600 tested, 78% active;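 further: 0% = vehicle wells and 100% = reference inhibitor wells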
GDH-TPI counter-2 = counter-screen for M. tuberculosis FBA inhibitors: GDH-TPI coupled enzyme inhibition; GDH-TPI coupled enzyme counterscreen, fluorescence; inhibition, % at 1 µM; 5,600 tested, 81% active; shares compounds with FBA Mtb inh; AID 652141; in the data active means inhibition above about 10%
GDH-TPI DR = inhibits GDH-TPI coupling enzymes in dose response. IC50, µM. shares compounds with FBA Mtb inh. 170 tested, 79% active. GDH-TPI coupled enzyme assay, fluorescence, artifact counterscreen; call rule not given here
Numbers without * were called inactive; x = not tested or not shown; + = active, no number. Unless noted, no stated cut-off is given here; in the data, active means inhibition above about 27%; inactive means the rest.

SMILES	BioA inh	3CLpro inhibitor	FBA Mtb inh	GDH-TPI counter-1	FadD28 FP inh	Mtb FBA inh conf	GDH-TPI counter-2	others
Cc1cc(=O)oc2cc(OCC(=O)N3CCCC3)c(Cl)cc12	-1	x	31*	0	-3	13	24*
O=C(C[C@@H]1C=C[C@@H](NC(=O)C2CC2)[C@H](CO)O1)NC1CCC1	-1	x	x	x	x	x	x
CN1C(=O)c2cc(NC(=O)Cc3ccccc3)ccc2OC[C@H]2O[C@H](CC(=O)O)CC[C@@H]21	2	x	x	x	x	x	x
Cc1ccc(OCc2cc(C(=O)NC3CCCCC3)no2)cn1	0	1	-2	-3	0	x	x
Cc1cccc(C2Nc3ccccc3C(=O)N2CCc2ccccc2)n1 (stereo not given)	-1	0	73*	18	0	+	+
COC(=O)Nc1nncs1	-6	-2	50*	12	-2	145*	130*
C(=N\n1cnc2ccccc21)/c1cccnc1	13	-1	-2	11	-2	x	x
c1cc(-c2cc3nc(NCC4CC4)ccn3n2)ccc1OCCN1CCOCC1	2	x	37*	-2	-1	69*	72*
Cc1ccc(S(=O)(=O)Nc2ccc3c(c2)C(=O)N([C@H](C)CO)C[C@H](C)[C@@H](CN(C)Cc2ccccc2)OCCCC[C@@H](C)O3)cc1	-4	x	x	x	x	x	x
COc1ccc2oc(=O)c(C(=O)NCc3ccco3)cc2c1	-2	-4	65*	20	0	-2	-5
CN(C)C(=O)C[C@@H]1C=C[C@@H](NC(=O)c2ccc(F)cc2)[C@H](CO)O1	4	x	x	x	x	x	x
CCn1c(SCC(=O)Nc2ccc(-c3nc4ccc(C)cc4s3)cc2)nnc1-c1ccccc1	x	-1	x	x	x	x	x
O=C(NCc1ccco1)c1cccc(-c2ccc3nccn3c2)c1	26	x	0	5	-2	x	x
Cc1nnc2sc(-c3ccc(-c4ccc(Cl)c(C(F)(F)F)c4)o3)nn12	-2	x	76*	15	-28	130*	115*
O=c1c2ccccc2c(/C=N/n2cnnc2)c(O)n1-c1ccccc1F	-1	x	33*	16	3	3	2
CCOC(=O)c1nn(-c2ccc(C)c(C)c2)cc1O	0	3	3	16	-1	x	x
O=C(CNC(=O)c1ccc2c(c1)OCO2)Nc1cccc(Br)c1	6	x	4	11	0	x	x
COc1ccccc1C#Cc1cnc2c(c1)C(=O)N([C@@H](C)CO)C[C@@H](C)[C@@H](CN(C)C(=O)CC1CC1)O2	-2	x	x	x	x	x	x
COc1ccc(-c2ccc(OC)cc2)cc1	-1	3	3	10	-3	x	x
CCCCn1c(N)c(C(=O)OCCOC)c2nc3ccccc3nc21	0	1	55*	3	-2	31*	17*
O=C(Nc1ccc(Br)c2ccccc12)c1ccc2ccccc2c1O	2	7	31*	12	-3	-34	-29
CCN(CC)C(=O)c1sc2nc(-c3cccs3)cc(-c3cccs3)c2c1N	x	-9	11	17	-1	x	x
N=c1c(S(=O)(=O)c2ccc(Cl)cc2)cc2c(=O)n3ccccc3nc2n1Cc1cccnc1	-2	2	1	2	-3	x	x
Cc1ccc(-c2cc(C(=O)N3CCCC(C(F)(F)F)C3)c3ccccc3n2)o1 (stereo not given)	0	x	87*	6	-3	161*	90*
COc1ccc(CCn2c(=N)c(C(=O)NC3CCCC3)cc3c(=O)n4ccccc4nc32)cc1	-4	-8	-5	-2	-6	x	x
SMILES	BioA inh	3CLpro inhibitor	FBA Mtb inh	GDH-TPI counter-1	FadD28 FP inh	Mtb FBA inh conf	GDH-TPI counter-2	others
Cc1ccc(-c2cc(C(=O)NCCc3ccc(S(N)(=O)=O)cc3)c3ccccc3n2)cc1	x	-2	34*	13	0	177*	179*
Cc1oc2c(c(C)cc3oc(=O)c(CC(=O)NCCCO)c(C)c32)c1C	0	-4	20	8	-2	x	x
CCOC(=O)N1CCC(NC(=O)c2ccc3c(c2)N(Cc2ccccc2)CCS3)CC1	-2	1	28*	0	-3	65*	62*
O=C1[C@H]2C(c3ccccc3)=NN(c3ccccc3)[C@H]2C(=O)N1c1ccccc1	x	6	31*	1	1	67*	59*
CCOC(=O)CN(c1ccccn1)S(=O)(=O)c1ccc(OC)cc1	x	-3	46*	13	0	138*	100*
O=C(N[C@H]1CC[C@H](CCNS(=O)(=O)Cc2ccccc2)O[C@@H]1CO)c1ccccc1F	0	x	x	x	x	x	x
COC(=O)c1ccc(C(=O)OC)c(NC(=S)N2CCN(C)CC2)c1	29	1	33*	9	-1	198*	174*
CCS(=O)(=O)N[C@H]1C=C[C@H](CC(=O)NCc2ccc(F)cc2)O[C@H]1CO	-4	x	x	x	x	x	x
CCNS(=O)(=O)c1ccc2c3c(cccc13)C(=O)N2	0	-3	65*	19	-2	53*	38*
CCC(=O)N1C[C@H](O)COC[C@H]2O[C@@H](CC(=O)NCC3CCCCC3)CC[C@@H]21	0	x	x	x	x	x	x
C=CCn1c(=O)c2c(nc3n2CCN3c2cccc(Cl)c2C)n(C)c1=O	4	-2	-1	11	-2	x	x
CNC(=S)N(CCCO)Cc1cc2cc3c(cc2[nH]c1=O)OCO3	-2	-3	30*	19	-3	85*	65*
Brc1c(CSc2nc3ccccc3s2)nc2ncccn12	x	-2	28*	-3	-5	108*	82*
CC(=O)OC[C@H]1O[C@@H](Sc2cccc3cccnc23)[C@H](OC(C)=O)[C@@H](OC(C)=O)[C@@H]1OC(C)=O	x	3	28*	10	-2	57*	60*
C[C@@H]1CN([C@H](C)CO)C(=O)c2cc(NC(=O)Nc3cccc4ccccc34)ccc2O[C@@H](C)CCCCO[C@H]1CN(C)S(=O)(=O)c1ccc(F)cc1	-2	x	x	x	x	x	x
Cc1cc(OCC(=O)N[C@@H](Cc2ccccc2)C(=O)O)c2c3c(c(=O)oc2c1)CCCC3	1	-1	51*	-6	-10	161*	117*
COc1ccc(S(=O)(=O)Nc2ccccc2C(=O)Nc2nc(-c3ccc(F)cc3)cs2)cc1OC	x	1	33*	11	4	92*	68*
COc1ccc(-c2cc(OC)c3ccccc3n2)cc1	8	1	23	9	-3	x	x
Cc1cc(C)c2c(N)c3ccccc3nc2n1	1	-3	70*	-2	-1	181*	143*
COC(=O)C1CCN(C(=O)c2ccc3nc(-c4cccc(OC)c4)oc3c2)CC1	6	4	3	-6	-2	x	x
COc1ccc(CCNC(=O)COc2cc(C)cc3oc(=O)cc(C)c23)cc1	0	2	3	6	-2	x	x
